Screens: PubChem BioAssay, several laboratories
Most compounds without a hit are left out; they make up all but 28% or so of the library.
hDAT+cocaine: modulates human dopamine transporter uptake under cocaine | Q01959 | 1.3% of 110,000 active | LLC-PK1 hDAT cells, [14C]-dopamine uptake with cocaine IC80; actives deviate in either direction | B-score at 10 µM;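 active = Z score or B-score, a plate-position-corrected score, falls beyond the plate's 99.7% confidence bounds, in either direction; inactive = both scores lie inside the 99.7% bounds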;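 note: scored against the spread of the other compound wells on the same plate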
CYP2C9 inh: blocks human cytochrome P450 2C9. AID 777. 20% of 96,000 active. P11712. inhibition, % at 5 µM. CYP2C9 Supersomes, luciferin-H conversion, luminescence;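 active = blocking of liver enzyme CYP2C9 beyond about 50% at 5 µM, limit read from the data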
CYP2C19 activ: cytochrome P450 2C19 (human) activation; recombinant CYP2C19, luciferin-H EGE luminescence; active compounds read high; 0 = fully inhibited enzyme, 1 = untreated enzyme; activation factor at 5 µM; 96,000 tested, under 10 active; P33261; AID 1025;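 active = activation factor of at least 2 at 5 µM in the primary screen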;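 note: 0 = wells with 2.5 mM tranylcypromine and 1 = vehicle-only wells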
Target sequence (P33261 whole entry, looked up): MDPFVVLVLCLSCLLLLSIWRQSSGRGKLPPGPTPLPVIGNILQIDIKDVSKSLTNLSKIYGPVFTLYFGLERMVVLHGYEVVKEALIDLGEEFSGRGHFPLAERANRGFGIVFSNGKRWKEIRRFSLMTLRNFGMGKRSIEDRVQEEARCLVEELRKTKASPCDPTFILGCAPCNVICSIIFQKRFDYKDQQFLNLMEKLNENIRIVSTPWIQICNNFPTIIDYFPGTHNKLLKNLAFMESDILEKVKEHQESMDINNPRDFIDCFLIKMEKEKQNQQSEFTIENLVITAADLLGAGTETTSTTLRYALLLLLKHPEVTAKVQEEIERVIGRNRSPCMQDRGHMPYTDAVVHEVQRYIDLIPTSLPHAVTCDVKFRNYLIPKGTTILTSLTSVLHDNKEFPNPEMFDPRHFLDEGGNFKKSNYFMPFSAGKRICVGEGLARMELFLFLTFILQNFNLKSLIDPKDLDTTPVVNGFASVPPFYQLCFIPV
CYP2C9 activ: activators of human CYP2C9; P11712; recombinant CYP2C9, luciferin-H conversion, luminescence; active compounds read high; factor 1 = untreated enzyme, 0 = blocked; activation factor at 5 µM; 1.4% of 96,000 active;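 active = activation factor of 2 or more for CYP2C9 at a 5 µM dose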;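 note: 0 = sulfaphenazole-blocked wells and 1 = vehicle-only wells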
D1 mod: D1 dopamine receptor (human) allosteric modulation; P21728; HEK293 D1, CRE-luciferase, dopamine EC30 potentiation; actives deviate in either direction; B-score at 10 µM; 5.9% of 58,000 active; AID 641;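 active = luminescence count or its row- and column-corrected plate score outside the 99.7% band of the plate's sample wells, on either side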
CYP2C19 inhib: inhibitors of human CYP2C19; AID 778; P33261; inhibition, % at 5 µM; CYP2C19 Supersomes, luciferin-H EGE luminescence, 30 min; 21% of 96,000 active;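 active = CYP2C19 inhibition above a set limit at 5 µM in the primary screen, cut at about 50% in these data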;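 note: plate controls were negative control wells for no effect and 2.5 mM tranylcypromine positive control for full effect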
D1 PAM confirm: confirmation of human D1 dopamine receptor allosteric modulators; shares compounds with D1 mod; HEK293 D1 CRE-luciferase, dopamine EC30 potentiation; active compounds read high; luminescence at 10 µM; 88% of 2,200 active; AID 642;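 active = luminescence in either of two replicates above the same-plate mean plus 3 SD of the low-dose dopamine control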
D1 ag no DA: secondary test of D1 modulators: activity without dopamine; 0.8% of 1,900 active; HEK293 D1 CRE-luciferase, luminescence, no dopamine; active compounds read high; luminescence at 10 µM; AID 646; shares compounds with D1 mod; in the data active = luminescence above about 3900
Isoprot counter: alters isoproterenol CRE-luciferase response in HEK293 cells. shares compounds with D1 mod. HEK293 D1 CRE-luciferase, isoproterenol EC30 counter-screen. calls only at 10 µM. 63% of 2,200 active. AID 647;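 active = luminescence in either replicate above plate mean of wells with a partly effective reference agonist dose plus 3 SD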;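 note: isoproterenol raises cAMP through native beta-adrenoceptor Gs so signal bypasses D1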
Numbers without * were called inactive.

O=C(CCN1C(=O)c2ccccc2C1=O)Nc1cc(F)ccc1F was read as hDAT+cocaine -0.045, CYP2C9 inh 30, CYP2C19 activ 1, CYP2C9 activ 0.7 and CYP2C19 inhib -1.
COc1ccc(N2CCN(Cc3nc(N)nc(N4CCCc5ccccc54)n3)CC2)cc1 was read as hDAT+cocaine 0.7, CYP2C9 inh 3, CYP2C19 activ 0.6, CYP2C9 activ 1, D1 mod 5.7*, CYP2C19 inhib 38, D1 PAM confirm 13244*, D1 ag no DA 1624 and Isoprot counter active.
`CC(C)n1c(SCC(=O)Nc2ccc3c(c2)OCO3)nc2c1c(=O)n(C)c(=O)n2C` gave hDAT+cocaine -0.17, CYP2C9 inh 55*, CYP2C19 activ 0.7, CYP2C9 activ 0.4, D1 mod 9.1*, CYP2C19 inhib 31, D1 PAM confirm 7904*, D1 ag no DA 1376 and Isoprot counter active.
For c1ccc2c(c1)ccc1nnc(-c3ccc4c(c3)OCO4)n12 the results were hDAT+cocaine 0.33, CYP2C9 inh -17, CYP2C19 activ 0.9, CYP2C9 activ 1.2, D1 mod 22*, CYP2C19 inhib 11, D1 PAM confirm 24948*, D1 ag no DA 1952 and Isoprot counter active.
For CCOC(=O)/C=C1\Nc2ccccc2SC1=O the results were hDAT+cocaine 0.47, CYP2C9 inh 49, CYP2C19 activ 0.6, CYP2C9 activ 0.5, D1 mod 0.094 and CYP2C19 inhib 44.
`O=C(NCc1cccs1)C1CC(c2ccccc2O)=NO1` (stereo unspecified) gave CYP2C9 inh -69, CYP2C19 activ 0.8, CYP2C9 activ 1.7, D1 mod 2.8*, CYP2C19 inhib 24, D1 PAM confirm 6344*, D1 ag no DA 1416 and Isoprot counter inactive.
Screening CCCC(=O)c1cc2ccccc2oc1=O returned hDAT+cocaine 0.12, CYP2C9 inh 6, CYP2C19 activ 1, CYP2C9 activ 0.9, D1 mod 0.27 and CYP2C19 inhib 5.
Screening c1ccc2c(c1)CCCN2c1nc2ccccc2n2cnnc12 returned hDAT+cocaine 0.019, CYP2C9 inh 15, CYP2C19 activ 0.9, CYP2C9 activ 0.9, D1 mod 7*, CYP2C19 inhib 10, D1 PAM confirm 9840*, D1 ag no DA 1760 and Isoprot counter inactive.
Screening OC[C@@H](O)[C@@H](O[C@H]1O[C@H](CO)[C@@H](O)[C@H](O)[C@H]1O)[C@H](O)[C@@H](O)CO returned hDAT+cocaine -0.53.
CCOC(=O)c1c(NC(=O)Cc2cccs2)sc(C(=O)N2CCCCC2)c1C was read as hDAT+cocaine 0.83, CYP2C9 inh 65*, CYP2C19 activ 0.3, CYP2C9 activ 0.3, D1 mod 12*, CYP2C19 inhib 65*, D1 PAM confirm 17816*, D1 ag no DA 1812 and Isoprot counter active.
For CCOC(=O)c1cc(-c2ccccc2)sc1NC(=O)CN1C(=O)c2ccccc2C1=O the results were hDAT+cocaine 1.3.
`c1ccc2c(N3CCCC3)nc(-c3ccncc3)nc2c1` gave hDAT+cocaine 1.1, CYP2C9 inh 48, CYP2C19 activ 0.2, CYP2C9 activ 0.5, D1 mod 9.2*, CYP2C19 inhib 84*, D1 PAM confirm 18800*, D1 ag no DA 1668 and Isoprot counter active.
Screening CC(C)c1c(O)nc(SCC(=O)Nc2ccc3c(c2)CCC3)[nH]c1=O returned hDAT+cocaine 0.63, CYP2C9 inh 22, CYP2C19 activ 0.9, CYP2C9 activ 0.8, D1 mod -0.65 and CYP2C19 inhib 8.
